Records with an inconclusive call do not appear. Activity calls are given as the source filed them. Unless noted, calls come from the whole dose curve.
Columns and labels:
[1] = qHTS assay to identify small molecule agonists of the sonic hedgehog signaling (Shh) pathway (AID 1259368);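 note: NIH/3T3-derived 3T3Gli1-Luc cells carrying a stable Gli1-driven firefly luciferase reporter; series mostly up to about 92 µM; nearly all actives have a fitted effect of over 15% in size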
Outline: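 3T3Gli1-Luc (NIH/3T3 clone, stable Gli1-Luc); 4 hr pre-incubation, then cpd in DMSO 24 hr, 37 C/5% CO2; luciferase reagent 30 min RT; luminescence.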

[2] = qHTS assay to identify small molecule antagonists of the sonic hedgehog signaling (Shh) pathway (AID 1259369); note: nearly all actives have a fitted effect of over 45% in size; note: potency is the fitted concentration of half-maximal effect
Outline: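 3T3Gli1-Luc, conditioned-medium-stimulated, 24hr cpd, 37C/5% CO2; Gli1-driven firefly Luc luminescence after 30min RT with luciferase reagent. Cells plated 4hr before cpd.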

[3] = target: Estrogen receptor beta (Homo sapiens) (UniProt Q92731); assay: qHTS assay to identify small molecule agonists of the estrogen receptor beta (ER-beta) signaling pathway (AID 1259377; active = well fitted activation curve with a large enough effect in the signal ratio in the repeat runs, not every such curve was filed as active; the % refers to the signal ratio)
Sequence of Estrogen receptor beta (Homo sapiens) (Q92731 whole entry, looked up): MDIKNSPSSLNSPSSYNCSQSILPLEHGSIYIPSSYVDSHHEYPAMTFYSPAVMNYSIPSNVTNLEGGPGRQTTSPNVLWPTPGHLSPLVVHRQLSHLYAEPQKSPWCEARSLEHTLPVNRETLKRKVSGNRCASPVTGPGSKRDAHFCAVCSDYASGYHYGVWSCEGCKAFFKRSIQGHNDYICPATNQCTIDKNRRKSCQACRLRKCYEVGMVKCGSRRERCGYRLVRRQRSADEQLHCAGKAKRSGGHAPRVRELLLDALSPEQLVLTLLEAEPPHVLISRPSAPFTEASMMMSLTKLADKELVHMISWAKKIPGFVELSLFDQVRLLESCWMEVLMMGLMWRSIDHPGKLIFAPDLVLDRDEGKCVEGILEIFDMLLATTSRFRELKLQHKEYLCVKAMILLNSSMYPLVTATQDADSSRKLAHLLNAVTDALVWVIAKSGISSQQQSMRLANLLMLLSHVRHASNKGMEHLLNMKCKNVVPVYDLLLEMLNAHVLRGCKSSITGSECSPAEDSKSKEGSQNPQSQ
Outline: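 In HEK293T cells bearing a UAS-beta-lactamase reporter under ER-beta control, DMSO-delivered compounds were incubated for 16 hr at 37C. Activity was detected as fluorescence 2 hours after LiveBLAzer B/G FRET substrate addition.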

[4] = target: Estrogen receptor beta (Homo sapiens) (UniProt Q92731); assay: qHTS assay to identify small molecule antagonists of the estrogen receptor beta (ER-beta) signaling pathway (AID 1259378; active = well fitted inhibition curve with a large enough effect in the signal ratio in the repeat runs, not every such curve was filed as active; the % refers to the signal ratio; note: potency is the fitted concentration of half-maximal effect)
Outline: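 ER-beta-UAS-bla HEK293T cells in 2% charcoal-stripped FBS medium treated with compound plus 1nM final 17-beta-estradiol for 16 hr at 37C. Beta-lactamase reporter read by FRET substrate fluorescence after 2 hours at room temperature.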

[5] = qHTS assay to identify small molecule agonists of the estrogen receptor beta (ER-beta) signaling pathway - cell viability counter screen (AID 1259380; active = well fitted curve in the direction sought with a large enough effect in the repeat runs; an effect the other way counts as inactive or inconclusive; note: nearly all actives have a fitted effect of over 30% in size; note: potency is the fitted concentration of half-maximal effect)
Outline: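 HEK293T ER-beta-UAS-bla; 2% CS-FBS; 6 hr pre-plate, 16 hr cpd at 37C/5% CO2; LiveBLAzer read first, then CellTiter-Glo 30 min RT, luminescence.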

[6] = target: Androgen receptor (Homo sapiens) (UniProt P10275); assay: qHTS assay to identify small molecule agonists of the androgen receptor (AR) signaling pathway in the presence of an antagonist (AID 1259381); note: nearly all actives have a fitted effect of over 15% in size
Sequence of Androgen receptor (Homo sapiens) (P10275 whole entry, looked up): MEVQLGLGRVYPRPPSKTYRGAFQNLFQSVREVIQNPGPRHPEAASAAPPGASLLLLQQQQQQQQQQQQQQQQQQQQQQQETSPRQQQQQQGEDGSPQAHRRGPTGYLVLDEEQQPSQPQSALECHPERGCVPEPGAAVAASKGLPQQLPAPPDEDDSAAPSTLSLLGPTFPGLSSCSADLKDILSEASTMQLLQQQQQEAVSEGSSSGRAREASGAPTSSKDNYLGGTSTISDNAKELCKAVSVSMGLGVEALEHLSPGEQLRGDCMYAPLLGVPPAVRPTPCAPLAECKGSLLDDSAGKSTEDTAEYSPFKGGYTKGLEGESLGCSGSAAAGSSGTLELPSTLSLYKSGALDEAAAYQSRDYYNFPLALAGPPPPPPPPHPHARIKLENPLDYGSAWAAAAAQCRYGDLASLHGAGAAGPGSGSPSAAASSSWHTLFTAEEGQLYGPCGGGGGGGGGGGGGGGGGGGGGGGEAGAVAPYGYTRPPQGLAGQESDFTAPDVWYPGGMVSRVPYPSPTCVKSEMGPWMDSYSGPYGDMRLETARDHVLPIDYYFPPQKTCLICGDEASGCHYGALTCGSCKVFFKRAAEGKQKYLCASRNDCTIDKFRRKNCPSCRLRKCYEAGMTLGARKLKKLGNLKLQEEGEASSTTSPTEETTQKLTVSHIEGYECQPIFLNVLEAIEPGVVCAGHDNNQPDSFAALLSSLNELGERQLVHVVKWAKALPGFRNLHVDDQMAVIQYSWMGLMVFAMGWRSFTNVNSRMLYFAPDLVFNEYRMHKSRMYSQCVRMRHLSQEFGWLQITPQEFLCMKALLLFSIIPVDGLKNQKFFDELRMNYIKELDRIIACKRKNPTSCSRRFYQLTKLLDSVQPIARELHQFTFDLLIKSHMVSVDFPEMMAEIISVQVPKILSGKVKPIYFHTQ
Outline: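 MDA-kb2 cells, 3,000/well, rested 5hr at 37C/0% CO2 → nilutamide 3.0uM final or buffer → compounds, 15 conc. → 16hr at 37C → ONE-Glo, 30min RT → luminescence.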

[7] = qHTS assay to identify small molecule antagonists of the estrogen receptor beta (ER-beta) signaling pathway - cell viability counter screen (AID 1259382; active = well fitted curve in the direction sought with a large enough effect in the repeat runs; an effect the other way counts as inactive or inconclusive; note: series mostly up to about 92 µM; nearly all actives have a fitted effect of over 55% in size)
Outline: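 Cells: ER-beta-UAS-bla HEK293T, 2,000/well, 2% CS-FBS, 6 hr settle. Cpd + E2 (1nM final), 16 hr, 37C/5% CO2. Bla FRET substrate 2 hr RT, then CellTiter-Glo 30 min RT, luminescence.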

[8] = target: Estrogen receptor (Homo sapiens) (UniProt P03372); assay: qHTS assay to identify small molecule agonists of the estrogen receptor alpha (ER-alpha) signaling pathway in the presence of an antagonist (AID 1259383); note: top concentration of the series differs between compounds; nearly all actives have a fitted effect of over 15% in size
Sequence of Estrogen receptor (Homo sapiens) (P03372 whole entry, looked up): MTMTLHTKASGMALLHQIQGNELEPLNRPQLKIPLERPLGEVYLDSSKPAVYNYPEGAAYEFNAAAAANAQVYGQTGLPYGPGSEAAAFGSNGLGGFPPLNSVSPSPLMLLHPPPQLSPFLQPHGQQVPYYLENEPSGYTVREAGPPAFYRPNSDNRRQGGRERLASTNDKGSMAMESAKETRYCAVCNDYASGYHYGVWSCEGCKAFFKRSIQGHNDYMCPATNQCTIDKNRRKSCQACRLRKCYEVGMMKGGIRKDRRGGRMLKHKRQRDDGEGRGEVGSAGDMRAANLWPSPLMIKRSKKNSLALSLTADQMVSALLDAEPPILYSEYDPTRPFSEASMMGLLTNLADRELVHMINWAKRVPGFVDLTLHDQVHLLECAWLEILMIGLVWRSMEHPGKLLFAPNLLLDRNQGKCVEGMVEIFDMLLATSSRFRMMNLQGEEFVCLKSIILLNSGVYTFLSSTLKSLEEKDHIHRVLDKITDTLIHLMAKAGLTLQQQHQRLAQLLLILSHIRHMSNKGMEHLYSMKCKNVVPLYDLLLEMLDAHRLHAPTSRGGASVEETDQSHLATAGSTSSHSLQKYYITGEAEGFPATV
Outline: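 VM7Luc4E2, endog. ER-alpha + 4×ERE-luc; charcoal-stripped FBS, phenol red-free, 5 d; 24hr plating; +10.0nM ICI-182,780 (final); cpds 15 conc, 22hr, 37C/5% CO2; ONE-Glo luminescence.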

[9] = qHTS assay to identify small molecule agonists or antagonists of the thyroid stimulating hormone receptor (TSHR) signaling pathway - wild type cell line counter screen (AID 1259384)
Outline: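 Wild-type Hek293 cells, 800/well, 18 h at 37C, then compound with Ro20-1724 for 30 min RT. cAMP by HTRF (cAMP-d2/anti-cAMP cryptate), 1 h RT, fluorescence read. 15 concentrations, triplicates.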

[10] = target: Thyrotropin receptor (Homo sapiens) (UniProt P16473); assay: qHTS assay to identify small molecule antagonists of the thyroid stimulating hormone receptor (TSHR) signaling pathway (AID 1259385); note: nearly all actives have a fitted effect of over 20% in size
Sequence of Thyrotropin receptor (Homo sapiens) (P16473 whole entry, looked up): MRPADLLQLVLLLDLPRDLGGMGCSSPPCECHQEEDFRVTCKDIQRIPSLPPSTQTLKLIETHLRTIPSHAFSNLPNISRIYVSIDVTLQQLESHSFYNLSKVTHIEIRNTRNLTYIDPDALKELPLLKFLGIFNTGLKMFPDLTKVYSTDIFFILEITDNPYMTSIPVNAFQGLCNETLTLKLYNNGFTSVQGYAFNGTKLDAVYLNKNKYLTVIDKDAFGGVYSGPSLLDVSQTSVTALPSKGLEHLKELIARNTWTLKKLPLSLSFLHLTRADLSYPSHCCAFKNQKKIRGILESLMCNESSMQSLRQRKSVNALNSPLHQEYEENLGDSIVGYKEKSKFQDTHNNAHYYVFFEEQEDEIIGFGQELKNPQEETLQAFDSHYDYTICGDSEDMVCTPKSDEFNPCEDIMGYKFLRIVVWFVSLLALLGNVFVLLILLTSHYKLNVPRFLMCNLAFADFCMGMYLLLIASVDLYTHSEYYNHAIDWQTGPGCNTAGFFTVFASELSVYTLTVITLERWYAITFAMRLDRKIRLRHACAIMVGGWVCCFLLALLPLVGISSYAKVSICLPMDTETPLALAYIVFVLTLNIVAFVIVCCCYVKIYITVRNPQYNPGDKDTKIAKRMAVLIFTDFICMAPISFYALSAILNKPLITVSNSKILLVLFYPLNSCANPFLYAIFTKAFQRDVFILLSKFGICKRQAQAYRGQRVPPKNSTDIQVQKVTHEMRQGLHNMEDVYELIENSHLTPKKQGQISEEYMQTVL
Outline: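 TSHR-HEK293 cells (800/well) plated 18 h, then compounds with Ro20-1724 and TSH at 1.5 ng/mL final, 30 min at room temperature. cAMP quantified by HTRF (cAMP-d2/anti-cAMP-cryptate, 1 h); 15 concentrations in triplicate.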

[11] = qHTS assay to identify small molecule agonists of the estrogen receptor alpha (ER-alpha) signaling pathway in the presence of an antagonist - cell viability counter screen (AID 1259386; active = well fitted curve in the direction sought with a large enough effect in the repeat runs; an effect the other way counts as inactive or inconclusive;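 note: series mostly up to about 92 µM; cells exposed to compounds for 22 h at 37 °C before the viability read; nearly all actives have a fitted effect of over 30% in size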)
Outline: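 VM7Luc4E2, stripped-serum pre-culture 5 d; 24hr plating; +ICI-182,780 10.0nM final; cpds 15 conc, 22hr, 37C/5% CO2; CellTiter-Fluor added at 21hr, fluorescence 1hr later.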

[12] = target: Progesterone receptor (Homo sapiens) (UniProt P06401); assay: qHTS assay to identify small molecule antagonists of the progesterone receptor (PR) signaling pathway (AID 1346795; active = well fitted inhibition curve with a large enough effect in the signal ratio in the repeat runs, not every such curve was filed as active; the % refers to the signal ratio)
Sequence of Progesterone receptor (Homo sapiens) (P06401 whole entry, looked up): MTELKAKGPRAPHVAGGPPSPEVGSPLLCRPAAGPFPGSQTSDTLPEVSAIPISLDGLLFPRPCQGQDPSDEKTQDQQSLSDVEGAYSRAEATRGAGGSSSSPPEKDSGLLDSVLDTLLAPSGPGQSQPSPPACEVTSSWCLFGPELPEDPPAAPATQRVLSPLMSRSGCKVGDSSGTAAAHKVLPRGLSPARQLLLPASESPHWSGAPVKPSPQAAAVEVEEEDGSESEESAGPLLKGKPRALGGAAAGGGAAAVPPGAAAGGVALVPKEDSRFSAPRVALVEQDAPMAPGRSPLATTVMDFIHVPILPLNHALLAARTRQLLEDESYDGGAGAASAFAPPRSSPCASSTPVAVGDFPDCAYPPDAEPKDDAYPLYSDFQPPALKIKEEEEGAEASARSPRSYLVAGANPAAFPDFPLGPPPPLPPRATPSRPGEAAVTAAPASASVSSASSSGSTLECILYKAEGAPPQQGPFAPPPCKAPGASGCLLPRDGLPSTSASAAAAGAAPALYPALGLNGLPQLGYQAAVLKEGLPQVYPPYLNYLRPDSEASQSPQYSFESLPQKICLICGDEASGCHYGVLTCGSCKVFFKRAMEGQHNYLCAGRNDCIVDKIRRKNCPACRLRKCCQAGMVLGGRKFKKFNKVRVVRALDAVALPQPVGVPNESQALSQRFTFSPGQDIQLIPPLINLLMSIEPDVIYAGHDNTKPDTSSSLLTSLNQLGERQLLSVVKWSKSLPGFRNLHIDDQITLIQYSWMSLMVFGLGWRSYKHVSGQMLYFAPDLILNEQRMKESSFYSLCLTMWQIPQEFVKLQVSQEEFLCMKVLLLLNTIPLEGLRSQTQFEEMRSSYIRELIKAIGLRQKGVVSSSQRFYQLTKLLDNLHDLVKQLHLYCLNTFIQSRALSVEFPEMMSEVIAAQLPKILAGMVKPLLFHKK
Outline: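 Inhibition of R5020-induced (1 nM final) beta-lactamase reporter signal in PR-UAS-bla HEK293T cells was scored by FRET fluorescence after overnight (16 hr) compound treatment.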

[13] = qHTS assay to identify small molecule antagonists of the progesterone receptor (PR) signaling pathway - cell viability counter screen (AID 1346798; active = well fitted curve in the direction sought with a large enough effect in the repeat runs; an effect the other way counts as inactive or inconclusive; note: series mostly up to about 92 µM; nearly all actives have a fitted effect of over 50% in size)
Outline: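 ATP content as viability readout: CellTiter-Glo luminescence, 30 min room temperature, in PR-UAS-bla HEK293T cells after 16 hr compound/R5020 treatment at 37C and 5% CO2.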

[14] = qHTS assay to identify small molecule agonists of the progesterone receptor (PR) signaling pathway - cell viability counter screen (AID 1346799); note: nearly all actives have a fitted effect of over 45% in size
Outline: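 Cytotoxicity in PR-bla HEK293T cells: 16 h compound, 37C; CellTiter-Glo added post-FRET read; luminescence after 30 min RT.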

[15] = qHTS assay to identify small molecule antagonists of the TGF-beta/Smad signaling pathway - cell viability counter screen (AID 1346824; active = well fitted curve in the direction sought with a large enough effect in the repeat runs; an effect the other way counts as inactive or inconclusive; note: nearly all actives have a fitted effect of over 50% in size)
Outline: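 SBE-bla HEK 293T cells, incubated overnight, then compound plus 0.25 ng/mL TGF-beta1 (stock added) for 5 hr at 37 C. Viability was read in the same wells by CellTiter-Glo luminescence after 30 min at room temperature.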

[16] = qHTS assay to identify small molecule agonists of the TGF-beta/Smad signaling pathway - cell viability counter screen (AID 1346829; active = well fitted curve in the direction sought with a large enough effect in the repeat runs; an effect the other way counts as inactive or inconclusive; note: top concentration of the series differs between compounds; nearly all actives have a fitted effect of over 45% in size)
Outline: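 In parallel with the Smad reporter read, viability of HEK 293T cells stably carrying SBE-bla is quantified by ATP luminescence following 5 hr compound treatment.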

[17] = qHTS assay to identify small molecule agonists of the TGF-beta/Smad signaling pathway (AID 1346859; active = well fitted activation curve with a large enough effect in the signal ratio in the repeat runs, not every such curve was filed as active; the % refers to the signal ratio; note: series mostly up to about 77 µM)
Outline: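 Stable Smad binding element-beta-lactamase HEK 293T cells; 5 hr compound exposure at 37 C under 5% CO2; 2 hr room-temperature substrate step; fluorescence excited at 405 nm, collected at 460 nm and 530 nm.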

[18] = target: Thyrotropin-releasing hormone receptor (Homo sapiens) (UniProt P34981); assay: qHTS assay to identify small molecule antagonists of the thyrotropin-releasing hormone receptor (TRHR) signaling pathway (AID 1346877; active = well fitted inhibition curve with a large enough effect in the repeat runs, not every such curve was filed as active; note: series mostly up to about 51 µM)
Sequence of Thyrotropin-releasing hormone receptor (Homo sapiens) (P34981 whole entry, looked up): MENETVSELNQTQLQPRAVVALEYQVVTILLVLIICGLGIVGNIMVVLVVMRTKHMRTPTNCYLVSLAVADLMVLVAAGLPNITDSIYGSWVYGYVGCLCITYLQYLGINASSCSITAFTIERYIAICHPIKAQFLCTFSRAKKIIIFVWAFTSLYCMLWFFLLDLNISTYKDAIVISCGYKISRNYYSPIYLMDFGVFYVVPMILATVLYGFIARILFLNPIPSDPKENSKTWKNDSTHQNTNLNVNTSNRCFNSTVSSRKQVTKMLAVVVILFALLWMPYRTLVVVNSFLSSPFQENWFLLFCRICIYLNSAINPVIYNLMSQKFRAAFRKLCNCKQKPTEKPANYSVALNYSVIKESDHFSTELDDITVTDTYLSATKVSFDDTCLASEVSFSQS
Outline: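 Intracellular calcium fluorescence, read kinetically every second over 3 min, reports TRH-evoked signalling in HEK293 cells carrying TRHR. Test compounds were added 5 min ahead of a 1 nM TRH challenge.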

[19] = target: Progesterone receptor (Homo sapiens) (UniProt P06401); assay: qHTS assay to identify small molecule agonists of the progesterone receptor (PR) signaling pathway (AID 1346784); note: nearly all actives have a fitted effect of over 30% in size
Outline: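 Using charcoal-stripped serum (2%) to limit endogenous steroids, PR-UAS-bla HEK 293T cells received compounds for 16 hr at 37C after 6 hr plating; beta-lactamase FRET fluorescence was recorded following 2 hr substrate loading at room temperature.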

[20] = qHTS assay to identify small molecule agonists of the androgen receptor (AR) signaling pathway in the presence of an antagonist - cell viability counter screen (AID 1259379; active = well fitted curve in the direction sought with a large enough effect in the repeat runs; an effect the other way counts as inactive or inconclusive;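 note: MDA-kb2 human breast cancer cells carrying an MMTV luciferase reporter; series mostly up to about 92 µM; nearly all actives have a fitted effect of over 25% in size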)
Outline: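 Cells: MDA-kb2 (MMTV-luc, AR and GR elements), 3,000/well, 5 hr settle. Added: nilutamide 3.0uM final, then compounds (15 conc.). Incubation: 16 hr, 37C, no CO2. Read-out: CellTiter-Fluor, 1 hr, fluorescence.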

Measured: Potency

COC(=O)/C=C(/C)N
not listed: [19] | [20]
inactive: all other assays above

CCCCCCCCCCCCCCCCOP(=O)([O-])OCC[N+](C)(C)C
not listed: [5] | [6] | [8] | [12] | [14] | [18] | [20]
inactive: all other assays above

CC(C)=CCC[C@](C)(O)[C@@H]1CC=C(C)CC1
not listed: [6] | [8] | [13] | [18] | [20]
inactive: all other assays above

O=C1Nc2ccc([N+](=O)[O-])cc2C1=O
not listed: [5] | [6] | [8] | [11] | [18] | [20]
inactive: all other assays above

CN(CC1(C)CCCO1)S(=O)(=O)c1ccc(Cl)c(S(N)(=O)=O)c1 (stereo not given)
not listed: [4] | [6] | [7] | [8] | [12] | [16] | [18]
inactive: all other assays above

O=[N+]([O-])c1nccn1CO[C@@H](CO)[C@H](O)CO
not listed: [6] | [8] | [12] | [19] | [20]
inactive: all other assays above

CCOc1ccc(NS(=O)(=O)c2ccc(N)cc2)nn1
not listed: [6] | [8] | [18] | [20]
inactive: all other assays above

COc1ccc(Nc2ccc(OC)cc2)cc1
not listed: [6] | [11] | [12] | [13] | [16] | [20]
inactive: all other assays above

N#CSCC(=O)O
not listed: [16] | [18] | [20]
inactive: all other assays above

CCCCCCCCCC#N
active: [2] 24.2 µM
not listed: [4] | [6] | [12] | [13] | [14]
inactive: all other assays above

CC(C)C(=O)OC/C=C/c1ccccc1
not listed: [5] | [6] | [12]
inactive: all other assays above

CCC(=O)c1ccc2c(c1)N(CCCN(C)C)c1ccccc1S2
active: [4] 26.6 µM | [5] 29.8 µM
not listed: [7] | [8] | [9] | [10] | [12] | [20]
inactive: all other assays above

CCOC(=O)CS
active: [2] 19.9 µM | [5] 70.5 µM
not listed: [4] | [6] | [7] | [8] | [19]
inactive: all other assays above

CC(C)NCC(O)COc1ccc(CCOCC2CC2)cc1 (stereo not given)
not listed: [6] | [8] | [9] | [10] | [18] | [20]
inactive: all other assays above

Reference: PubChem BioAssay (Tox21)
